# Measured values taken from PubChem BioAssay.
# Calls of active or inactive are those of the source. Unless noted, the rule behind the calls is not given here.
# Key:
# [1] = HepG2 liver cancer cell viability effects, profiling panel, resazurin fluorescence, 24 h, PK04 Diversity Set (AID 1172); settings: higher = more signal
# [2] = basal S. cerevisiae growth modulation, no modifier, primary screen, OD600, strain BY4716, 24 h, basal condition (AID 1173); settings: OD600, 24 h, higher = more signal, called active from +8 up or from −8 down
# [3] = MM1S myeloma cell viability, profiling panel, resazurin fluorescence, basal, 24 h, PK04 Diversity Set (AID 1174); settings: higher = more signal, called active from +8 up or from −8 down;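 note: MM1S multiple myeloma cell line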
# [4] = target: Dihydroorotate dehydrogenase (quinone), mitochondrial (Plasmodium falciparum (isolate 3D7)) (UniProt Q08210); assay: PfDHODH enzyme inhibitors, primary screen, biochemical, C-terminal His tag, absorbance 600 nm (AID 1175); settings: DCIP absorbance 600 nm, higher = more signal, called active from +8 up or from −8 down;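 note: recombinant parasite enzyme with a five histidine tag at its C terminus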
# Sequence of Dihydroorotate dehydrogenase (quinone), mitochondrial (Plasmodium falciparum (isolate 3D7)) (Q08210 whole entry, looked up): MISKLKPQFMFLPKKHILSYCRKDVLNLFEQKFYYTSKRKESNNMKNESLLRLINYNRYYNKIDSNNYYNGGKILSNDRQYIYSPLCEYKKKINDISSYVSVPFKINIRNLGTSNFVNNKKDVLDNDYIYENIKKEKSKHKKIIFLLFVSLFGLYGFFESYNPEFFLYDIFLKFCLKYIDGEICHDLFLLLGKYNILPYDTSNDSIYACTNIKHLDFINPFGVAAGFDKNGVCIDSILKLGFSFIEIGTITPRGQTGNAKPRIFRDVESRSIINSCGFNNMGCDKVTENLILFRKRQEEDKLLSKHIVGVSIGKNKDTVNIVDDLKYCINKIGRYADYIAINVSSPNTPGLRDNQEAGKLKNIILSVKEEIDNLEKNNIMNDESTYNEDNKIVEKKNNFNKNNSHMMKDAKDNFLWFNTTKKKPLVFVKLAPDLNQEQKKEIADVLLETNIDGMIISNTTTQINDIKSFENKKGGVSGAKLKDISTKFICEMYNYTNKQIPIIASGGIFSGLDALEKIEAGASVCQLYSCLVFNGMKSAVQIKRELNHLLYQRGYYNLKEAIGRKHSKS
# [5] = P. aeruginosa biofilm formation inhibitors, primary screen, strain PAO1, LB-PBS medium, absorbance 600 nm (AID 1176); settings: P. aeruginosa PAO1 growth/biofilm, A600, 12 h; higher = more signal
# [6] = S. cerevisiae RM11-1a growth modifiers, primary screen, strain RM11-1a, OD600, basal, 24 h (AID 1177); settings: OD600, 24 h, higher = more signal, called active from +8 up or from −8 down;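 note: cultures grown under basal conditions with no added stressor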
# [7] = E. coli acrAB mutant growth effects, primary screen, E. coli filamentation inducers, strain DRC39, OD650, 24 h (AID 1178); settings: higher = more signal, called active from +8 up or from −8 down;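 note: growth measured as culture turbidity by optical density at 650 nm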
# [8] = E. coli acrAB mutant growth effects, primary screen, E. coli filamentation inducers, strain DRC39, OD650, 48 h (AID 1179);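 note: screen aims at cell division blockers that make cells filament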; settings: E. coli DRC39 delta-acrAB growth, higher = more signal, called active from +8 up or from −8 down
# [9] = RPMI8226 myeloma cell viability, profiling panel, resazurin fluorescence, basal, 24 h, PK04 Diversity Set (AID 1180); settings: higher = more signal;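 note: RPMI8826 multiple myeloma cell line at 5000 cells per well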
# [10] = target: E3 ubiquitin-protein ligase XIAP (Homo sapiens) (UniProt P98170); assay: XIAP binders, primary screen, biophysical, small-molecule microarray, fluorescence 635 nm (AID 1181); settings: small-molecule microarray binding, higher = more signal;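 note: score merges 667 nm emission and signal to noise over triplicate slides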
# Sequence of E3 ubiquitin-protein ligase XIAP (Homo sapiens) (P98170 whole entry, looked up): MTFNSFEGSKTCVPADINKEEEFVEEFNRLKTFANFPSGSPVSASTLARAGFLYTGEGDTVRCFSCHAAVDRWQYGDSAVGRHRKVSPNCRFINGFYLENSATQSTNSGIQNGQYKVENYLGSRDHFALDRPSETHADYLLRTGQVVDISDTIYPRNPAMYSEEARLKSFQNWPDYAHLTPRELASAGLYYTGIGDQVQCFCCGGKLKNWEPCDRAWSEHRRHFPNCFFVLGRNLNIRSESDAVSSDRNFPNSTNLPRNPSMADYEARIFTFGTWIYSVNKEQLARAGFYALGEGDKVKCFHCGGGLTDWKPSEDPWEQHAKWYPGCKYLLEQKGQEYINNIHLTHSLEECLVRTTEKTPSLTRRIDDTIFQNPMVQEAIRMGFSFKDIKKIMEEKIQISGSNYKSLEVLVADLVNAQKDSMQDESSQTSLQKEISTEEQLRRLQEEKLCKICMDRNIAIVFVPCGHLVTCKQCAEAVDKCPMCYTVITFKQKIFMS
# [11] = tested on: XIP peptide (Xip251-270) binding; assay: small-molecule binders of XIP peptide, primary screen, biochemical, small-molecule microarray, fluorescence 635/667 nm, 0.1 µg/mL protein (AID 1182); settings: fluorescent protein binding, 635 nm, higher = more signal, called active from +8 up or from −8 down
# [12] = tested on: XIP peptide (Xip251-270); assay: small-molecule binders of XIP peptide, primary screen, biochemical, small-molecule microarray, fluorescence 635/667 nm, 0.5 µg/mL protein (AID 1183); settings: small-molecule microarray binding, fluorescence 635 nm; higher = more signal
# [13] = Plasmodium falciparum growth inhibition, primary screen, strain 3D7, DAPI fluorescence, 100 nL (AID 1184);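 note: parasites grown inside human red blood cells in medium with human serum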; settings: P. falciparum 3D7 growth, 3 d, higher = more signal
# [14] = target: Homeobox protein Hox-A13 (Mus musculus) (UniProt Q62424); assay: inhibitors of HoxA13-DNA binding, primary screen, biochemical, fluorescence polarization, labeled oligonucleotide (AID 1185); settings: 15 min, higher = more signal, called active from +8 up or from −8 down
# Sequence of Homeobox protein Hox-A13 (Mus musculus) (Q62424 whole entry, looked up): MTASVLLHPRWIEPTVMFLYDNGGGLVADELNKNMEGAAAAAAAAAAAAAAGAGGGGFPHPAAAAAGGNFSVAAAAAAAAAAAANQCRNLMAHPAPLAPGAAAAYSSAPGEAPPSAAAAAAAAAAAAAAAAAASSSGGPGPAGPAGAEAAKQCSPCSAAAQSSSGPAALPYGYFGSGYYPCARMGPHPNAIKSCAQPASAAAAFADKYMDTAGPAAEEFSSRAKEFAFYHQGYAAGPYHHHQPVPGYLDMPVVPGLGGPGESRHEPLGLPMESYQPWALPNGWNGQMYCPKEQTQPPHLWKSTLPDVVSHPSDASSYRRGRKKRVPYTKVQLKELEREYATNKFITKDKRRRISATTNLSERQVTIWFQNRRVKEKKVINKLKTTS
# [15] = inhibitors of hydroxyurea-induced Chk1 phosphorylation, primary screen, imaging, HeLa, phospho-Chk1 antibody, percent positive cells (AID 1186); settings: hydroxyurea-induced phospho-Chk1 immunofluorescence imaging, higher = more signal
# [16] = inhibitors of hydroxyurea-induced Chk1 phosphorylation, primary screen, imaging, HeLa, phospho-Chk1 nuclear intensity (AID 1187); settings: hydroxyurea-induced phospho-Chk1 immunofluorescence imaging, higher = more signal
Structure (SMILES),z-score [1],z-score [2],z-score [3],composite z-score [4],z-score [5],z-score [6],z-score [7],z-score [8],z-score [9],composite z-score [10],composite z-score [11],composite z-score [12],z-score [13],z-score [14],z-score [15],z-score [16]
Cc1ccccc1C(O)C1C=CC2C(=O)N(C)C(=O)C2N1N1CCCCC1 (centres undefined),-0.424,0.492 (inactive),-1.24 (inactive),-0.318 (inactive),0.723 (inactive),-0.252 (inactive),-0.751 (inactive),-0.495 (inactive),-1.64,0.124,0.547 (inactive),0.576,0.737,-6.67 (inactive),0.193 (inactive),-0.0403 (inactive)
C=CCOC(=O)[C@H]1[C@@H]2C(=O)O[C@@H](c3ccccc3)[C@@H](c3ccccc3)N2[C@@H](c2ccc(OCCOC(=O)[C@@H]3C[C@@H]4C(=O)NCC(=O)N4[C@@H]3c3ccc(O)cc3)cc2)[C@]12C(=O)Nc1ccccc12,0.558,-0.0301 (inactive),1.56 (inactive),-0.803 (inactive),2.05 (inactive),-1.38 (inactive),0.971 (inactive),1.61 (inactive),0.765,-0.121,0.941 (inactive),0.854,-1.86,0.503 (inactive),-0.341 (inactive),0.559 (inactive)
Cc1ccc(S[C@]2(C(=O)NCC(C)C)CC(=O)N(Cc3ccccc3)[C@@H]2c2ccc(CO)cc2I)cc1,-0.629,-1.51 (inactive),-1.73 (inactive),0.47 (inactive),0.282 (inactive),0.341 (inactive),-0.0655 (inactive),-0.553 (inactive),-1.89,0.0583,0.0656 (inactive),0.292,-0.769,-3.29 (inactive),0.292 (inactive),0.556 (inactive)
COCCOC(=O)N1C(=O)[C@@]2(c3cc(C#CCNC(N)=O)ccc31)[C@H](c1ccc(O)cc1)N1[C@H](c3ccccc3)[C@H](c3ccccc3)OC(=O)[C@H]1[C@@H]2C(=O)NC[C@H](O)c1ccccc1,-0.197,0.947 (inactive),0.302 (inactive),0.924 (inactive),0.69 (inactive),1.23 (inactive),0.248 (inactive),0.193 (inactive),-0.949,-0.0807,1.82 (inactive),0.733,-0.0916,-3.19 (inactive),-0.107 (inactive),-0.369 (inactive)
COCCOC(=O)N1C(=O)[C@@]2(c3ccccc31)[C@H](C(=O)NC[C@H](O)c1ccccc1)[C@H]1C(=O)O[C@H](c3ccccc3)[C@H](c3ccccc3)N1[C@@H]2c1ccc(OCCO)cc1,1.09,1.42 (inactive),-1.04 (inactive),-0.0923 (inactive),2.36 (inactive),1.61 (inactive),0.649 (inactive),-0.559 (inactive),-0.744,-0.156,0.868 (inactive),0.645,-2.02,-4.33 (inactive),-0.293 (inactive),-0.262 (inactive)
O=C1N(CCS(=O)(=O)c2ccccc2)Cc2ccccc2C[C@]12N=C(c1ccc(OCCCO)cc1)O[C@@H]2c1ccccc1,-1.08,1.07 (inactive),-2.68 (inactive),-1.48 (inactive),0.0658 (inactive),1.52 (inactive),-0.0937 (inactive),1.28 (inactive),-1.99,0.0191,0.194 (inactive),0.789,-2.34,-2.61 (inactive),-0.719 (inactive),-0.709 (inactive)
C=C(C(=O)CC[C@H](OC(C)=O)c1ccc(OCCO)cc1)C(C)C,0.163,-16.2 (active),0.192 (inactive),-8.01 (active),-1.21 (inactive),-21.4 (active),-0.135 (inactive),0.204 (inactive),-0.349,-0.177,0.0512 (inactive),0.601,-2.57,-3.14 (inactive),0.772 (inactive),-0.0365 (inactive)
O=C1O[C@@H](c2ccccc2)[C@@H](c2ccccc2)N2[C@@H](c3ccc(O)cc3)[C@]3(C(=O)Nc4ccc(C#CC5(O)CCCCCC5)cc43)[C@@H](C(=O)N3CCCCCCC3)[C@H]12,0.366,-0.479 (inactive),-0.895 (inactive),0.916 (inactive),1.89 (inactive),0.141 (inactive),-0.284 (inactive),0.38 (inactive),-0.884,0.479,1.51 (inactive),0.855,-0.667,1.7 (inactive),-0.129 (inactive),-0.0414 (inactive)
Cc1ccc(S[C@]2(C(=O)NCc3ccccc3)CC(=O)N(Cc3ccccc3)[C@@H]2c2ccc(CO)cc2)cc1,-0.345,-0.27 (inactive),0.0206 (inactive),-0.465 (inactive),0.429 (inactive),0.265 (inactive),-0.037 (inactive),-0.472 (inactive),-0.0925,-0.121,0.824 (inactive),0.849,0.101,-2.39 (inactive),-0.0397 (inactive),0.377 (inactive)
C=CCOC(=O)[C@@H]1[C@H]2C(=O)O[C@H](c3ccccc3)[C@H](c3ccccc3)N2[C@H](c2ccc(OCCOC(=O)[C@@H]3C[C@@H]4C(=O)NCC(=O)N4[C@@H]3c3cccc(OCCO)c3)cc2)[C@@]12C(=O)Nc1ccc(I)cc12,0.0068,1.24 (inactive),0.132 (inactive),-0.173 (inactive),2.17 (inactive),1.65 (inactive),0.451 (inactive),0.17 (inactive),0.487,0.0586,0.567 (inactive),0.765,-1.6,0.8 (inactive),1.07 (inactive),0.783 (inactive)
Cc1ccc([C@H]2[C@H](C(=O)O)[C@H](Sc3ccccc3)[C@@H](C(C)C)N2S(=O)(=O)c2ccc(C)cc2)cc1,-1.15,-0.138 (inactive),-0.498 (inactive),0.184 (inactive),0.0362 (inactive),-0.528 (inactive),-1.44 (inactive),-0.292 (inactive),-1.39,0.603,2.49 (inactive),0.787,-0.619,-6 (inactive),0.237 (inactive),-0.0069 (inactive)
COc1ccc(C(O)C2C=CC3C(=O)NC(=O)C3N2Nc2ccccn2)cc1OCc1ccccc1 (centres undefined),-0.8,0.481 (inactive),-0.581 (inactive),1.58 (inactive),1.48 (inactive),0.18 (inactive),-0.855 (inactive),0.145 (inactive),-1.87,0.578,0.816 (inactive),-0.0026,-0.235,-2.68 (inactive),0.682 (inactive),0.581 (inactive)
CCOC(=O)C[C@H]1[C@H](OC(=O)c2ccc(C(=O)c3ccccc3)cc2)[C@@H](NC(=O)C2CCCCC2)c2cc(OCCCO)ccc2N1C(=O)c1ccccc1,-0.341,-0.153 (inactive),-0.239 (inactive),-1.06 (inactive),0.0186 (inactive),-0.3 (inactive),-0.715 (inactive),-0.549 (inactive),-0.125,-0.145,-0.373 (inactive),0.186,0.863,-2.97 (inactive),0.454 (inactive),0.0465 (inactive)
O=C1OCCC=C[C@H]2OC34C=CCN(Cc5ccccc5)C(=O)[C@H]3N(CCCCCCO)C(=O)[C@@H]4C12 (some centres undefined),1.83,0.0187 (inactive),0.654 (inactive),0.261 (inactive),-0.208 (inactive),0.589 (inactive),0.759 (inactive),0.653 (inactive),0.183,-0.0918,-0.271 (inactive),0.8,0.0921,-4.32 (inactive),0.249 (inactive),0.489 (inactive)
COCCOC(=O)N1C(=O)[C@@]2(c3cc(C#CCC(C(=O)OC)C(=O)OC)ccc31)[C@H](c1ccccc1OCCO)N1[C@H](c3ccccc3)[C@H](c3ccccc3)OC(=O)[C@H]1[C@@H]2C(N)=O,-0.592,0.9 (inactive),-9.3 (active),0.47 (inactive),0.774 (inactive),1.97 (inactive),0.116 (inactive),0.857 (inactive),-7.24,-0.0874,0.547 (inactive),0.827,-2.07,-1.36 (inactive),-0.192 (inactive),-0.0971 (inactive)
C=C[C@H](COC(C)=O)N(Cc1ccc(OC(C)=O)c(OC)c1)S(=O)(=O)c1ccc(Br)cc1,0.203,-0.533 (inactive),0.427 (inactive),-1.24 (inactive),-0.152 (inactive),0.318 (inactive),1.65 (inactive),2.5 (inactive),0.798,-0.162,0.353 (inactive),0.713,0.371,-5.58 (inactive),-0.245 (inactive),-0.314 (inactive)
O=C1OCCC=C[C@H]2OC34C=CCN(Cc5ccccc5)C(=O)[C@H]3N(CCCCCO)C(=O)[C@@H]4C12 (some centres undefined),1.12,-0.266 (inactive),1.61 (inactive),-1.12 (inactive),0.357 (inactive),0.484 (inactive),1.24 (inactive),0.927 (inactive),1.4,0.13,1.16 (inactive),-0.0335,0.0195,-4.46 (inactive),-0.218 (inactive),0.534 (inactive)
C=CCNC(=O)[C@@H]1[C@H]2C(=O)O[C@H](c3ccccc3)[C@H](c3ccccc3)N2[C@H](c2ccc(O)cc2)[C@@]12C(=O)N(C(=O)OCCOC)c1ccccc12,0.09,0.57 (inactive),0.177 (inactive),-0.186 (inactive),0.817 (inactive),1.01 (inactive),-0.233 (inactive),-0.33 (inactive),0.209,-0.17,2.55 (inactive),0.525,-2.07,-2.07 (inactive),0.209 (inactive),0.354 (inactive)
C=CC[C@@]1(C(=O)O)N=C(c2ccc(OCCCO)cc2)O[C@@H]1c1ccccc1N=[N+]=[N-],0.0725,-0.769 (inactive),-0.702 (inactive),0.535 (inactive),0.976 (inactive),0.15 (inactive),0.236 (inactive),-0.154 (inactive),-0.0493,-0.0559,0.926 (inactive),0.823,-0.814,-6.19 (inactive),0.103 (inactive),-0.0861 (inactive)
